Usually inhibition stands for the change of the read-out against control, counted positive when it falls.

Unmarked numbers belong to inactive results. How the calls were made is not given here.

We go through 104 molecules from PubChem BioAssay.

The target of this assay is Pantothenate synthetase (Mycobacterium tuberculosis (strain ATCC 25618 / H37Rv)) (UniProt P9WIL5). The experiment in a line: Recombinant Mtb pantothenate synthetase (PanC) inhibitors, coupled enzyme, confirmatory (AID 375).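 Further: 0% = full reaction with vehicle and 100% = no enzyme background.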 To be noted: coupled enzyme assay; at 10 µM, active compounds read high.
Sequence of Pantothenate synthetase (Mycobacterium tuberculosis (strain ATCC 25618 / H37Rv)) (P9WIL5 whole entry, looked up): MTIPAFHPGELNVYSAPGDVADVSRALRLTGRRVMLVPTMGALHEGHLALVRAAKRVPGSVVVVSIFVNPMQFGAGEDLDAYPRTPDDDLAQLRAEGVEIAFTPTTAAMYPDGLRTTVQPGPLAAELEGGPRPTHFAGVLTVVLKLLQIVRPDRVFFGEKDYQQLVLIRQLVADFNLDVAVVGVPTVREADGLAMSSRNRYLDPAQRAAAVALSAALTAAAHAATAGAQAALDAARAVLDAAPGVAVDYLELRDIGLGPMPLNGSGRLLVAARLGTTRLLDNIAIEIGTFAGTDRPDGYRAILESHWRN

With `Brc1ccccc1-c1nc(-c2ccccc2)no1`, the inhibition is 0%. On to `CCOC(=O)CNC(=O)c1c(C)nn(-c2ccccc2)c1Cl`, for which the inhibition is 0%.

In the case of `COc1ccc(-c2nnc(SCC(=O)NC(=O)NCc3ccco3)o2)cc1`, the inhibition is 0%. As to `O=C(CN1C(=O)c2cccc3cccc1c23)N1CCN(c2ccccc2)CC1`, the inhibition is 0%. Take `Cc1c(/C(O)=C2/C(=O)C(=O)N(CCN3CCOCC3)C2c2cccs2)cnn1-c1ccccc1` (centres undefined): the inhibition was 8%. On to `CCOC(=O)c1cc2n(n1)C(C(F)(F)C(F)(F)F)CC(C)N2` (centres undefined), for which the inhibition is 1%. As for `CCOc1cc(C(=O)NCC2CCCO2)cc(OCC)c1OCC` (centres undefined), the inhibition is 3%.

Consider `CCOc1ccc(OCC)c(NC(=O)C2CCN(c3ncccn3)CC2)c1`, for which the inhibition was 0%. `CCN(CC)S(=O)(=O)c1ccc(F)c(C(=O)NCCC(C)C)c1`: the inhibition is 2%. With `CC(=O)SCC(=O)N=c1sc2cc(F)ccc2n1C`, the inhibition was 0%. The result for `Cc1nc2ccc(S(=O)(=O)NC(C(=O)NCc3cccs3)C(C)C)cc2s1` (centres undefined) reads 0%; that for `Cc1c(NC(=O)c2nn(C)c(=O)c3ccccc23)c(=O)n(-c2ccccc2)n1C`, 0%. Regarding `CC1CCCC(C)N1C(=O)CSc1nnc(-c2cccs2)o1` (centres undefined), the inhibition is 1%. As for `Cc1nc2cc(CO)ccc2n1C`, the inhibition is 4%. On to `CN(C)c1ccc(-c2nn3c(-c4ccc(Cl)cc4Cl)nnc3s2)cc1`, for which the inhibition was 9%. Take `CN(C)[C@@H]1C(=O)C(C(N)=O)=C(O)[C@@]2(O)C(=O)C3=C(O)c4c(O)ccc(Cl)c4[C@@H](O)[C@H]3C[C@@H]12`: the inhibition was 0%. With `O=C(CSc1ccc(Cl)cc1)OCc1nnc(-c2ccccc2)o1`, the inhibition is 1%.

For `COc1ccccc1N1C(=O)CC(Sc2nc(C)cc(C)n2)C1=O` (centres undefined), the inhibition is 0%. On to `C=CCn1c(N)c(C(=O)NCCC2=CCCCC2)sc1=S`, for which the inhibition was 0%.

`COC(=O)C1C(=O)C2=C(CC1C)NC(=O)CC2c1ccccc1` (centres undefined): the inhibition was 0%.

Regarding `COc1ccc(OC)c(NC(=O)CCN2CCN(c3ccccc3F)CC2)c1`, the inhibition was 4%. Then `CN1CCN(CCCN2c3ccccc3Sc3ccc(Cl)cc32)CC1`, with 0%; and `N#Cc1nc(-c2cccs2)oc1NCCc1ccccc1`, with 0%. Regarding `Cc1nnc(NC(=O)c2ccccc2F)s1`, the inhibition is 0%. For `c1ccn2c(SCc3ccc4c(c3)OCCO4)nnc2c1`, the inhibition is 1%. On to `O=C(O)CCCC(=O)Nc1nc(-c2ccc(F)cc2)cs1`, for which the inhibition was 0%.

Take `N/C(=N/O)c1nc(N2CCCC2)nc(N(c2ccccc2)c2ccccc2)n1`: the inhibition is 7%.

As to `O=C(Cn1ccc2ccccc2c1=O)NCCC(=O)N1CCN(C(=O)c2ccco2)CC1`, the inhibition is 9%. With `CCC(OC(=O)c1cccs1)C(=O)NCc1ccco1` (centres undefined), the inhibition is 0%. With `Cc1cnn(Cc2ccccc2)c1N`, the inhibition was 3%. Consider `Cc1ccccc1NC(=O)C1CCC(C)(C(=O)O)C1(C)C` (centres undefined), for which the inhibition was 0%. Then `CN(c1ccccc1C(=O)N1CCN(c2cccc(Cl)c2)CC1)S(C)(=O)=O`, with 0%; and `O=C(Nc1nncs1)c1ccccc1NS(=O)(=O)c1cccs1`, with 0%.

With `COC(=O)c1cc2ccsc2n1CC(=O)N(C)c1ccccc1`, the inhibition is 10%. Take `O=C(COc1cccc(Oc2ccccc2)c1)Nc1ncccn1`: the inhibition is 2%.

In the case of `CS(=O)(=O)N(CC(=O)N1CCCCCC1)c1ccccc1`, the inhibition was 8%.

Consider `COC(=O)n1c(=S)oc2cc(Cl)ccc21`, for which the inhibition was 0%. Regarding `CCOC(=O)C1CCN(c2c(NCCN3CCN(c4ccccc4)CC3)c(=O)c2=O)CC1`, the inhibition was 0%. Take `CCn1nnc(NC(=O)c2ccccc2Br)n1`: the inhibition was 0%. Then `CCOC(=O)c1cccc(NC(=O)CNS(=O)(=O)c2cccs2)c1`, with 0%. For `CCC(CC)n1[nH]c(=O)c2c(C)cc(C)nc21`, the inhibition is 3%. On to `COC(=O)C1=C(C)C(c2cccs2)NC(=O)N1C` (centres undefined), for which the inhibition is 0%. Turning to `Cc1ccc2cc(CN(CC3CCCO3)S(=O)(=O)c3ccc4c(c3)OCCO4)c(=O)[nH]c2c1C` (centres undefined), the inhibition was 2%. Consider `COc1cccc(-c2cc(C(F)(F)F)n3ncc(C(=O)O)c3n2)c1`, for which the inhibition is 0%. On to `O=c1c2ccccc2nc(SCc2nc(-c3ccccc3)no2)n1-c1ccc(F)cc1`, for which the inhibition was 0%. Consider `O=C(c1ccccc1)N1CCN(CC2CC=CCC2)CC1` (centres undefined), for which the inhibition was 0%. Regarding `Cc1nc2ccccc2c(=O)n1/N=C/c1ccncc1`, the inhibition is 3%.

Consider `COc1ccc(OCC(=O)N2CCN(C(=O)Cc3ccccc3)CC2)cc1`, for which the inhibition was 0%. Take `O=C(Nc1nccs1)c1cccc(NC(=O)C2CC2)c1`: the inhibition is 6%.

For the molecule `O=c1c2c(nc3nc(COc4ccccc4)[nH]n13)CCC2`, the inhibition was 0%.

For the molecule `Cc1nc(SCC(=O)Nc2ccccc2C(F)(F)F)c2c(=O)n(C)c(=O)n(C)c2n1`, the inhibition is 4%. Take `CCCC1(C(=O)OC)NC(c2cc(OC)c(OC)c(OC)c2)C2C(=O)N(CC)C(=O)C21` (centres undefined): the inhibition was 0%.

On to `COC(=O)C1=C(C)NC(=O)C1(NC(=O)c1cccnc1)C(F)(F)F` (centres undefined), for which the inhibition is 0%. For `O=C1C/C(=C/NCc2ccccc2)C(=O)N1`, the inhibition was 3%.

On to `O=c1[nH]c2ccc(S(=O)(=O)N3CCN(C4CCCCC4)CC3)cc2[nH]c1=O`, for which the inhibition was 1%. With `Cc1ccc(OC(=O)NC2CCS(=O)(=O)C2)cc1C` (centres undefined), the inhibition was 0%. As to `Cc1noc(C)c1S(=O)(=O)NCCN1CCN(c2ccccc2)CC1`, the inhibition was 4%. As for `Clc1ccc(OCCCn2cncn2)cc1Cl`, the inhibition was 0%. Take `COc1ccccc1NC(=O)NCc1ccc2c(c1)OCO2`: the inhibition was 1%. On to `CCCC(C)C1C(C#N)=C(N)Oc2cc(C)oc(=O)c21` (centres undefined), for which the inhibition was 1%.

As to `Cc1cc(NC(=O)CSc2nccn2-c2ccc(Cl)cc2)no1`, the inhibition was 0%. For `CCOC(=O)N1CCC(NC(=O)c2cnn3ccccc23)CC1`, the inhibition was 0%. For `Cc1ccccc1Cn1c(=O)c2c(nc3n2CCCN3Cc2ccccc2)n(C)c1=O`, the inhibition is 0%. As for `COc1ccc(-c2nnc(SCc3nnc(-c4ccc(Cl)cc4)o3)n2-c2ccccc2)cc1`, the inhibition is 0%. `CCOC(=O)c1ccc(Oc2nc(NC)nc(OC)n2)cc1`: the inhibition was 0%. In the case of `CCCCCc1c(C)nc(SCC(=O)O)[nH]c1=O`, the inhibition is 0%. Then `COC(=O)c1ccccc1OCC(=O)NC1CCCCC1`, with 0%; and `O=c1n(CCCN2CCN(c3cccc(Cl)c3)CC2)nc2ccccn12`, with 0%; and `O=C(NCc1cccnc1)/C(=N\O)c1ccccc1`, with 0%. With `COC(=O)[C@H](C)NC(=O)Nc1cc(OC)ccc1OC`, the inhibition was 0%. In the case of `CCCC(=O)Nc1cc(C)c(NC(=O)c2ccccn2)cn1`, the inhibition is 0%. Regarding `O=C(O)Cc1cc(I)c(Oc2ccc(O)c(I)c2)c(I)c1`, the inhibition was 0%.

Regarding `Cc1nnc2n(Cc3ccccc3)c(=O)c3c4c(sc3n12)COC(C(C)C)C4` (centres undefined), the inhibition is 0%. Consider `O=C1NC(=O)C(CC(=O)N(c2ccccc2)C2(C(=O)NC3CCCC3)CCCCC2)N1` (centres undefined), for which the inhibition was 2%. On to `COc1ccc(N2CCN(C(=O)COc3ccc4ccccc4c3)CC2)cc1`, for which the inhibition is 2%. On to `CC1CCN(C(=O)CN2C(=O)C(C)(C)Oc3ccc(C(=O)NC4CCCC4)cc32)CC1`, for which the inhibition was 0%. Regarding `CCN(CC)CCNC(=O)c1ccc(N2CCCCC2)c(NS(=O)(=O)c2ccc(C)cc2)c1`, the inhibition is 12%. The result for `CCC1CCc2c(sc3ncnc(N4CCOCC4)c23)C1` (centres undefined) reads 0%; that for `COc1ccc2cnn(-c3ccccc3C)c(=O)c2c1OC`, 3%; that for `O=C(Nc1ccc2oc(=O)ccc2c1)c1cccnc1`, 0%. Turning to `Cc1cc(C)n2nc(C(=O)NCc3ccco3)nc2n1`, the inhibition is 3%. For `CCC1(C)Cc2c(C#N)c(N)n(N)c(=S)c2CO1` (centres undefined), the inhibition was 0%. For the molecule `COc1ccc(S(=O)(=O)Nc2ccc(S(=O)(=O)N3CCCCC3)cc2)cc1OC`, the inhibition was 0%.

With `O=C(c1cccnc1)N1CCN(C(=O)c2ccccc2F)CC1`, the inhibition was 4%. `COc1ccccc1CNC(=O)C1CCN(S(=O)(=O)N2CCCCC2)CC1`: the inhibition is 0%. As to `CC(C)Cc1nc2oc3c(N4CCN(CCO)CC4)ncnc3c2c2c1CCCC2`, the inhibition was 0%. Turning to `Cc1c(C(=O)OC2CCCCC2)[nH]c2c1C(=O)CC(C)(C)C2`, the inhibition was 0%. For `CCOc1ccc2c(c1)sc1nc(C(=O)OC)cc(=O)n12`, the inhibition is 0%.

With `O=C(COc1ccc2ccccc2c1)N1CCCC1`, the inhibition is 8%. Turning to `CCCCP(=O)(CCCC)c1ccccc1C(=O)O`, the inhibition is 3%. For the molecule `CCN1C(=O)NC(c2cc(Br)ccc2OC)C(C(=O)OC)=C1C` (centres undefined), the inhibition is 0%. Then `CCN1C(=O)CC(N2CCC(Nc3ccc(F)cc3)CC2)C1=O` (centres undefined), with 0%. As to `Cc1cc(-c2ccccc2)nc2cc(C(=O)NCCCn3ccnc3)nn12`, the inhibition was 7%.

Turning to `Cc1nnc(NC(=O)c2ccco2)s1`, the inhibition was 5%. Then `COc1cc(NC(=O)c2cc(-n3cnnc3)ccc2Cl)cc(OC)c1`, with 2%; and `COC(=O)c1[nH]c2ccc(C)cc2c1NC(=O)CN1CCCC(C)(C)C1`, with 0%. Consider `O=C(COc1ccccc1)Nc1ccc(-c2nnc(-c3ccco3)o2)cc1`, for which the inhibition is 2%. For `CCOC(=O)C1=C(C)NC(C)=C(C(=O)OC)C1c1cccc([N+](=O)[O-])c1` (centres undefined), the inhibition is 7%. Regarding `COc1cc(/C=N/n2cnnc2)ccc1OCC(=O)N1CCOCC1`, the inhibition was 0%. Take `COc1ccc(N2CCN(C(=O)CSc3ccccc3N)CC2)cc1`: the inhibition was 0%. Turning to `CCCN(CCC)S(=O)(=O)c1ccc(C(=O)Nc2nnc(-c3cccc(OC)c3)o2)cc1`, the inhibition was 6%. For `C=CCN(CC=C)C(=O)CN1C(=O)c2ccccc2C1=O`, the inhibition is 0%. Turning to `CC(C)(Oc1ccc(Cl)cc1)C(=O)NCc1ccncc1`, the inhibition is 3%. The result for `Cc1nc2ccccc2cc1O` reads 0%.
